Molecules are shown by their SMILES. Potency and affinity values are given separately. Calls of active or inactive are those of the source. No rule for the calls is given here.

A short description of the assay: HeLa cell cytotoxicity, dose response, cytotoxicity control, 24 h, plate reader, powder samples, set 3 (AID 651864). The note with it: HeLa viability, CellTiter-Glo ATP luminescence; series mostly up to 80 µM; activity change, negative = cytotoxicity: at the top concentration. (In general: ATP-based viability assays read luminescence as a measure of living cells.)
For `O=C(Cc1ccccc1Cl)NC1CCCC1`, the “activity change, negative = cytotoxicity” value was -0.086% (inactive).

Turning to `CC1(NC(=O)Cc2ccc(-c3ccccc3)cc2)COC1`, the “activity change, negative = cytotoxicity” value was 4.83% (inactive). As to `Cc1ccccc1CC(=O)NC1CCCC1`, the “activity change, negative = cytotoxicity” value was 1.63% (inactive). Take `O=C(Cc1ccc(-c2ccccc2)cc1)NC1CCC1`: the “activity change, negative = cytotoxicity” value was 1.56% (inactive).

As for `O=C(Cc1ccccc1OC(F)(F)F)NC1CCCC1`, the “activity change, negative = cytotoxicity” value is 8.23% (inactive). For `CC(C)NC(=O)Cc1ccc(-c2ccccc2)cc1`, the “activity change, negative = cytotoxicity” value is 3.84% (inactive). With `COc1ccc(CC(=O)NC2CCCC2)cc1`, the “activity change, negative = cytotoxicity” value is 2.25% (inactive). For `CC(C)(C)OC(=O)N1CC(NC(=O)Cc2ccc(-c3ccccc3)cc2)C1`, the “activity change, negative = cytotoxicity” value was 10.6% (inactive). Regarding `c1ccc(Cn2nnnc2NCc2ccc(N3CCCC3)cc2)cc1`, the “activity change, negative = cytotoxicity” value is 2.68% (inactive). In the case of `Cc1ccc(Cn2nnnc2NCc2ccc(N3CCCC3)cc2)cc1`, the “activity change, negative = cytotoxicity” value was 17.3% (inactive). In the case of `CCn1nnnc1NCc1cccc(N2CCCC2)c1`, the “activity change, negative = cytotoxicity” value was -7.97% (inactive). In the case of `CCCn1nnnc1NCc1ccc(C(C)C)cc1`, the “activity change, negative = cytotoxicity” value is 1.72% (inactive). `CCn1nnnc1CCc1ccc(N2CCCC2)cc1`: the “activity change, negative = cytotoxicity” value was -12.4% (inactive). For `Fc1ccc(Cn2nnnc2NCc2ccc(N3CCCC3)cc2)cc1`, the “activity change, negative = cytotoxicity” value is 28.2% (inactive). With `CCn1nnnc1NCc1ccc(N2CCCCC2)cc1`, the “activity change, negative = cytotoxicity” value is -1.74% (inactive).

Consider `CCn1nnnc1NCc1ccccc1N1CCCC1`, for which the “activity change, negative = cytotoxicity” value is -2.38% (inactive).

Consider `CCn1nnnc1NCc1ccc(C(C)C)cc1`, for which the “activity change, negative = cytotoxicity” value was 0.265% (inactive). Regarding `c1ccc(-n2nnnc2NCc2ccc(N3CCCC3)cc2)cc1`, the “activity change, negative = cytotoxicity” value is 4.99% (inactive). Same read-out and setting: the result for `O=C(Cc1ccc(-c2ccccc2)cc1)NC1CC1` reads 3.37% (inactive); that for `CC(C)c1ccc(CNc2nnnn2C)cc1`, -2.22% (inactive). For `Cn1nnnc1NCc1ccc(N2CCCC2)cc1`, the “activity change, negative = cytotoxicity” value was 9.42% (inactive). On to `O=C(Cc1ccc(-c2ccccc2)cc1)NC1CCOCC1`, for which the “activity change, negative = cytotoxicity” value was 1.16% (inactive). With `O=C(Cc1ccccc1C(F)(F)F)NC1CCCC1`, the “activity change, negative = cytotoxicity” value was 8.84% (inactive).

For the molecule `CCn1nnnc1NCc1cccc(OC)c1`, the “activity change, negative = cytotoxicity” value is 12.2% (inactive). On to `CCCn1nnnc1NCc1ccccc1Cl`, for which the “activity change, negative = cytotoxicity” value is -9.87% (inactive). In the case of `CCCCn1nnnc1NCc1ccc(N2CCCC2)cc1`, the “activity change, negative = cytotoxicity” value was -9.35% (inactive). Regarding `CS(=O)(=O)c1ccc(CC(=O)NC2CCCC2)cc1`, the “activity change, negative = cytotoxicity” value was 9.49% (inactive). `O=C(Cc1cccc(OC(F)(F)F)c1)NC1CCCC1`: the “activity change, negative = cytotoxicity” value is 2.97% (inactive). Turning to `O=C(NCc1ccc(-c2ccccc2)cc1)C1CCCC1`, the “activity change, negative = cytotoxicity” value was 8.16% (inactive).

As for `O=C(Cc1ccc(-c2ccccc2)cc1)NC1CCCC1`, the molecule was called inactive. As for `O=C(Cc1ccccc1F)NC1CCCC1`, the “activity change, negative = cytotoxicity” value was 8.61% (inactive). As for `CCn1nnc(NCc2ccc(C)cc2)n1`, the “activity change, negative = cytotoxicity” value was 1.73% (inactive). Still for that read-out and setting: then `CCn1nnnc1NCc1ccc(N2CCCC2)cc1`, with 1.15% (inactive); and `O=C(Cc1cccc(F)c1)NC1CCCC1`, with 6.37% (inactive).

Values taken from PubChem BioAssay AID651864 (Broad Institute, 2012).
